We go through 39 compounds from PubChem BioAssay (NCI).

This is part of a sample that, as a whole, favours compounds with a hit. Of some 79,000 tested, about 15% had one in any assay. Values without a mark were called inactive. The source made the active and inactive calls. No stated cut-off is given here; in the data, active means growth inhibition above about 70%; inactive means the rest.

One experiment can be described thus: NCI Yeast Anticancer Drug Screen. Data for the rad50 strain (AID 155).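 Further: 0% = growth of vehicle-only cultures of the same strain.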 The conditions noted are these: S. cerevisiae rad50 strain growth inhibition; at 1.2 µM; active compounds read high. Put shortly: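 Yeast carrying a defined DNA repair defect were exposed to test compounds, and growth was compared with vehicle-treated controls to give percent inhibition.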
For `CS(=O)(=O)SCc1ccc([N+](=O)[O-])cc1`, the growth inhibition is 1%.
Take `Cc1csc(=S)n1OC(=O)NC1CCCCC1`: the growth inhibition is -2%.
The same measure, in the same setting: under `CCOc1ccc(NC(=O)C2=C(C)NC(C)=C(C(=O)Nc3ccc(OCC)cc3)C2c2cccc([N+](=O)[O-])c2)cc1` stands -3%.
Take `CC(C)(C)N=C(NO)c1ccccc1`: the growth inhibition was -2%.
Same read-out and setting: for `CCCCC/C(=C(\C#N)C(=O)OCC)c1ccccc1` the value was -1%; for `O=C(NCCCl)Sc1ccc(Cl)cc1`, 4%; for `O=C1Nc2ccc(Br)cc2C1=Nc1ccc2c(c1)OCO2`, -29%.
As for `CCC(C)OC(=O)Nc1ccc(C)c(NC(=O)OC(C)CC)c1` (stereo not drawn), the growth inhibition was 1%.
For `O=C(O)c1cc2ccc(Cl)cc2c(O)c1C1=CCCCC1`, the growth inhibition was -7%.
On to `CN(C)Cc1cc(N=Nc2ccc(Cl)cc2)ccc1OC(=O)c1ccccc1`, for which the growth inhibition is 1%.
For `CN1CCN(C(=O)/C=C/C(=O)c2ccccc2)CC1`, the growth inhibition was -3%.
As to `CCCC/C=C/C(C)(C(=O)OCC)C(=O)OCC`, the growth inhibition was -6%.
On to `Cc1nc(-c2cc3cc([N+](=O)[O-])ccc3oc2=O)cs1`, for which the growth inhibition was 20%.
With `Cc1nc2ccccc2nc1NNc1ccccc1`, the growth inhibition is -6%.
Same read-out and setting: for `CN(C)[C@@H]1C(=O)C(C(N)=O)=C(O)[C@@]2(O)C(=O)C3=C(O)c4c(O)cccc4C[C@H]3C[C@@H]12` the value was -19%; for `COc1ccc(NC(=O)CC2SC(=Nc3ccccc3C)NC2=O)c([N+](=O)[O-])c1` (stereo not drawn), 1%; for `COc1cc(O)c2c(c1O)C(=O)c1cc(C)ncc1C2=O`, 8%.
Turning to `CSc1nnc(SC)nn1`, the growth inhibition was -13%.
The same measure, in the same setting: under `COc1cc(/C=C2\CCC/C(=C\c3ccc(O)c(OC)c3)C2=O)ccc1O` stands -30%; under `CN(C)CCNC(=O)c1cccc2cc([N+](=O)[O-])ccc12`, 35%; under `CCC(C)(C)c1ccc(Oc2cccc(C(=O)O)c2)cc1`, 2%.
Regarding `CCCCCCSc1ncnc2[nH]ncc12`, the growth inhibition was 2%.
The same measure, in the same setting: for `CC(=O)Nc1ccc(/C=C/[N+](=O)[O-])cc1` the value was 31%; for `CCOC(=O)c1[nH]n(-c2ccccc2)c(=O)c1C=NC(=S)C(N)=S`, 8%.
With `CCCC(O)C1CC(C(C)C)CCC1C` (stereo not drawn), the growth inhibition is 0%.
On to `O=[n+]1c2ccccc2n([O-])c2cc(Br)ccc21`, for which the growth inhibition is 86% (active).
The same measure, in the same setting: for `CN(C)CCNC(=O)c1cccc2c1Oc1c(cccc1[N+](=O)[O-])O2` the value was 6%; for `Nc1ncc(-c2ccc(Br)cc2)s1`, 7%.
Take `Cc1cc2cc3cc(C)c(N)cc3nc2cc1N`: the growth inhibition was -9%.
Still for that read-out and setting: under `CC12C(=O)OC(=O)C(c3ccccc31)c1ccccc12` stands -18%; under `c1ccc2c(OCC3CO3)cccc2c1` (stereo not drawn), 0%; under `CCOC(=N)c1ccc(O)c(OC)c1`, -1%.
In the case of `Nc1cc(N)c(N=Nc2cccc3c(S(=O)(=O)O)cccc23)cc1N=Nc1cc([N+](=O)[O-])ccc1O`, the growth inhibition was 15%.
Take `COC(=O)Oc1cc(Cl)c(Cl)cc1Cl`: the growth inhibition is 0%.
Consider `O=C(O)C1CC(c2ccccc2)=NN1c1ccccc1` (stereo not drawn), for which the growth inhibition was -10%.
On to `COc1cc([C@@H]2c3cc4c(cc3[C@@H](Nc3ccc(NC(=O)c5cc([N+](=O)[O-])cn5C)cc3)[C@H]3COC(=O)[C@H]23)OCO4)cc(OC)c1O`, for which the growth inhibition was 11%.
For `O=C(O)c1ccccc1/C=N/N=C1c2ccccc2-c2ccccc21`, the growth inhibition was 0%.
Regarding `O=C1CC(=O)c2ccccc21`, the growth inhibition is 4%.
Consider `Nc1ncnc2c1ncn2C1OC(CO)CC1O` (stereo not drawn), for which the growth inhibition is -9%.

The experiment is the same for the next values; noted with them: S. cerevisiae rad50 strain growth inhibition; at 3.7 µM; active compounds read high.
With `CS(=O)(=O)SCc1ccc([N+](=O)[O-])cc1`, the growth inhibition is 41%.
`Cc1csc(=S)n1OC(=O)NC1CCCCC1`: the growth inhibition is 98% (active).
Consider `CCOc1ccc(NC(=O)C2=C(C)NC(C)=C(C(=O)Nc3ccc(OCC)cc3)C2c2cccc([N+](=O)[O-])c2)cc1`, for which the growth inhibition is -1%.
`CC(C)(C)N=C(NO)c1ccccc1`: the growth inhibition was -1%.
Same read-out and setting: for `CCCCC/C(=C(\C#N)C(=O)OCC)c1ccccc1` the value was -1%; for `O=C(NCCCl)Sc1ccc(Cl)cc1`, -7%; for `O=C1Nc2ccc(Br)cc2C1=Nc1ccc2c(c1)OCO2`, -26%.
On to `CCC(C)OC(=O)Nc1ccc(C)c(NC(=O)OC(C)CC)c1` (stereo not drawn), for which the growth inhibition is 1%.
Consider `O=C(O)c1cc2ccc(Cl)cc2c(O)c1C1=CCCCC1`, for which the growth inhibition was -5%.
Take `CN(C)Cc1cc(N=Nc2ccc(Cl)cc2)ccc1OC(=O)c1ccccc1`: the growth inhibition was 1%.
`CN1CCN(C(=O)/C=C/C(=O)c2ccccc2)CC1`: the growth inhibition was -8%.
As for `CCCC/C=C/C(C)(C(=O)OCC)C(=O)OCC`, the growth inhibition was -5%.
In the case of `Cc1nc(-c2cc3cc([N+](=O)[O-])ccc3oc2=O)cs1`, the growth inhibition is 17%.
Regarding `Cc1nc2ccccc2nc1NNc1ccccc1`, the growth inhibition is -12%.
As to `CN(C)[C@@H]1C(=O)C(C(N)=O)=C(O)[C@@]2(O)C(=O)C3=C(O)c4c(O)cccc4C[C@H]3C[C@@H]12`, the growth inhibition was -25%.
Consider `COc1ccc(NC(=O)CC2SC(=Nc3ccccc3C)NC2=O)c([N+](=O)[O-])c1` (stereo not drawn), for which the growth inhibition is -44%.
The same measure, in the same setting: under `COc1cc(O)c2c(c1O)C(=O)c1cc(C)ncc1C2=O` stands 13%; under `CSc1nnc(SC)nn1`, -3%.
`COc1cc(/C=C2\CCC/C(=C\c3ccc(O)c(OC)c3)C2=O)ccc1O`: the growth inhibition is -9%.
The same measure, in the same setting: for `CN(C)CCNC(=O)c1cccc2cc([N+](=O)[O-])ccc12` the value was 42%; for `CCC(C)(C)c1ccc(Oc2cccc(C(=O)O)c2)cc1`, -1%; for `CCCCCCSc1ncnc2[nH]ncc12`, 4%.
On the same count and under the same terms, for `CC(=O)Nc1ccc(/C=C/[N+](=O)[O-])cc1` the value was 35%; for `CCOC(=O)c1[nH]n(-c2ccccc2)c(=O)c1C=NC(=S)C(N)=S`, 29%; for `CCCC(O)C1CC(C(C)C)CCC1C` (stereo not drawn), -46%.
As for `O=[n+]1c2ccccc2n([O-])c2cc(Br)ccc21`, the growth inhibition was 97% (active).
As for `CN(C)CCNC(=O)c1cccc2c1Oc1c(cccc1[N+](=O)[O-])O2`, the growth inhibition is 10%.
Turning to `Nc1ncc(-c2ccc(Br)cc2)s1`, the growth inhibition was 7%.
The same measure, in the same setting: under `Cc1cc2cc3cc(C)c(N)cc3nc2cc1N` stands -18%.
On the same count and under the same terms, under `CC12C(=O)OC(=O)C(c3ccccc31)c1ccccc12` stands -17%; under `c1ccc2c(OCC3CO3)cccc2c1` (stereo not drawn), 12%.
Take `CCOC(=N)c1ccc(O)c(OC)c1`: the growth inhibition was 16%.
On to `Nc1cc(N)c(N=Nc2cccc3c(S(=O)(=O)O)cccc23)cc1N=Nc1cc([N+](=O)[O-])ccc1O`, for which the growth inhibition is 10%.
As to `COC(=O)Oc1cc(Cl)c(Cl)cc1Cl`, the growth inhibition is 0%.
Still for that read-out and setting: for `O=C(O)C1CC(c2ccccc2)=NN1c1ccccc1` (stereo not drawn) the value was -11%; for `COc1cc([C@@H]2c3cc4c(cc3[C@@H](Nc3ccc(NC(=O)c5cc([N+](=O)[O-])cn5C)cc3)[C@H]3COC(=O)[C@H]23)OCO4)cc(OC)c1O`, 74% (active); for `O=C(O)c1ccccc1/C=N/N=C1c2ccccc2-c2ccccc21`, -6%.
For `O=C1CC(=O)c2ccccc21`, the growth inhibition is 3%.
The same measure, in the same setting: under `Nc1ncnc2c1ncn2C1OC(CO)CC1O` (stereo not drawn) stands -3%.
